Experimental data taken from PubChem BioAssay AID1727 (National Center for Advancing Translational Sciences (NCATS), 2009).
Active and inactive are the calls of the source. A call without a number means that no potency is given here. Calls come from the whole dose curve; as a rule, active = well fitted curve in the direction sought with a large enough effect; inactive = no such curve, though single readings can be large or run the other way.

These molecules were tested against Epidermal growth factor receptor (Homo sapiens) (UniProt P00533) (assay: Assay for Inhibitors of the ERK Signaling Pathway using a Homogeneous Screening Assay: EGFR L858R Kinase Inhibition). Details: EGFR L858R kinase biochemical inhibition assay; series mostly up to 21.9 µM.
Chain of Epidermal growth factor receptor (Homo sapiens) (P00533 whole entry L858R, looked up): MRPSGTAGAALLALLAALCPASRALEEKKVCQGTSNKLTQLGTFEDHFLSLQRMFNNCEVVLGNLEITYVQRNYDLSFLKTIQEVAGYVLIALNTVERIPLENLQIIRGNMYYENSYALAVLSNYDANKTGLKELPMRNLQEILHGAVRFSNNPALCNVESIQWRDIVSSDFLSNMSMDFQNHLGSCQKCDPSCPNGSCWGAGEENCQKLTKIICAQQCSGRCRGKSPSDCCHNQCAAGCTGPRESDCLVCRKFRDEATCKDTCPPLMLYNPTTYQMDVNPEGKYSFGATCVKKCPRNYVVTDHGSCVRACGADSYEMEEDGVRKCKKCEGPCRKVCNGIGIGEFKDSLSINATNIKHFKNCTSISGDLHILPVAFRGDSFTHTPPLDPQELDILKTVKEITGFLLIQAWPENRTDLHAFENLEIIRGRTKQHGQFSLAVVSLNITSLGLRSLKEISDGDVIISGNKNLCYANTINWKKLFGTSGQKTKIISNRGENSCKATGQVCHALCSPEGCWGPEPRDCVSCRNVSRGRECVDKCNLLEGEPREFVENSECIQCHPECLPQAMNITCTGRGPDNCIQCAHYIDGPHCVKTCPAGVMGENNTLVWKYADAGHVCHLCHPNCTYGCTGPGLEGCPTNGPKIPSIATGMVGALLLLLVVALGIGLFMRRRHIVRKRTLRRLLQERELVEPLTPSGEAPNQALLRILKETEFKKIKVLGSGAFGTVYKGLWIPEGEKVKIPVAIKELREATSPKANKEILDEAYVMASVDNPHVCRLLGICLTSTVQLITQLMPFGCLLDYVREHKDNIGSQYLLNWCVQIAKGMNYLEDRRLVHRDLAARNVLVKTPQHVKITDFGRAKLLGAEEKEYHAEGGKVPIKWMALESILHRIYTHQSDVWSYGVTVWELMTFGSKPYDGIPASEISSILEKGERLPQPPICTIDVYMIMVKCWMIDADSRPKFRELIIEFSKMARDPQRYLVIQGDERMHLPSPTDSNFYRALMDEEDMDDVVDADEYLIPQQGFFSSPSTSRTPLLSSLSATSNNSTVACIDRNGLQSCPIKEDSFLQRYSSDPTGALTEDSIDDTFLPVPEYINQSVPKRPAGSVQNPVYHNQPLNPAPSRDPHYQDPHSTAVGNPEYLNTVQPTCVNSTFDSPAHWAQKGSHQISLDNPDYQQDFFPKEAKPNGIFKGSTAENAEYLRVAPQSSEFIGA
From the text: qHTS Assay for Inhibitors of the ERK Signaling Pathway using a Homogeneous Screening Assay
NIH Chemical Genomics Center [NCGC]
NIH Molecular Libraries Screening Centers Network [MLSCN]
Assay Submitter (PI): Dr. Wei Zheng, NCGC/NIH
The Ras/extracellular-signal-regulated kinase (ERK) mitogen activated protein (MAP) kinase signaling pathway (ERK1/2 cascade) plays is a key role in transmitting signals from the cell surface to the nucleus (Nishida and Gotoh 1993; Chang and Karin, 2001). The cascade is initiated by the small G-protein Ras, which recruits Raf […], where activation occurs. Alternatively, this pathway can be activated by elevating intracellular cAMP.
Activation of the ERK pathway is essential in increased cell division and cell survival. Sustained and constitutive activation of the ERK pathway, however, has been linked to uncontrolled cell proliferation, increased cell survival, and tumor progression. Thus, the ERK has been as an attractive target for cancer chemotherapy in the past few years (Sebolt-Leopold and Herrera, 2004). Given its physiological and pathological importance, assessment of ERK phosphorylation has been broadly performed in both basic research and drug discovery. Most assays for the measurement of ERK phosphorylation use the antibody-based detection methods, such as western blot and ELISA. These assays require multiple reagent additions with cell wash steps and are not suitable for high-throughput screening.
The current cell-based ERK phosphorylation assay was performed using AlphaScreen platform. AlphaScreen is a two bead-based proximity-dependent chemical energy transfer luminescent assay platform. The assay reagents (ERK SureFire(TM) kit) were supplied from TGR BioSciences (Australia). In the presence of specific antibodies, phosphorylated ERK will bring "donor" and "acceptor" beads to a proximity range (<200 nm), and subsequently lead a chemical luminescent reaction upon exciting donor beads with 680 nm laser. To validate pathway hits from the cell-based assay, enzyme assays consisting of EGFR tyrosine kinase, Raf and MEK were used as a means of deciphering the enzymes of target for the prioritized group of compounds derived from the HEK-293 cell based assay. The compounds were tested against significant members of the ERK signaling pathway EGFR and EGFR mutants (EGFR L858R, EGFR T790M, and EGFR L858R T790M). In order to establish the specificity of the prioritized compounds for EGFR and EGFR mutants, the compounds were also assayed against other important ERK signaling pathway enzymes, c-RAF and MEK-1.
NCGC Assay Protocol Summary:
The HTRF kinase assay (components supplied as kit by Cisbio) was chosen for the EGFR and EGFR mutant enzyme assays that applied the time resolved fluorescence resonance energy transfer (TR-FRET) principle. A peptide substrate is labeled with a biotin that can bind to XL665 labeled streptavidin and the anti-phosphoresidue antibody is labeled with Eu+. Upon phosphorylation of the substrate, the antibody binds to phosphorylated substrate that enables TR-FRET detection in homogenous assay format.
An HTRF Kinease TK assay kit (Cisbio, Bedford, MA) was used to develop the EGFR and EGFR mutant assays (Harbert et al., 2008. Harbert C, Marshall J, Soh S, Steger K. Development of a HTRF Kinase Assay for Determination of Syk Activity. Current Chemical Genomics. 1: 20-26. 2008). EGFR and EGFR mutants were obtained from Invitrogen. The assay buffer was composed of 50 mM HEPES (pH 7.0), 5 mM MgCl2, 5mM DTT, 0.1 % NaN3, 0.1 % BSA and 0.1 mM orthovanadate.
The HTRF assays were preformed according to the HTRF Kinease TK kit. Optimization for each enzyme was preformed in 384 well format (data not included). All reagents were dispensed into 1536 well plates.
(1) Enzyme, […] EGFR at 3 nM final
(2) Compound, 22 nl, Library Compounds in 0.128 to 10 mM titration series or control
(3) Reagent, 1.5 ul 10 uM ATP and 0.25 uM substrate final
(4) Incubation for 30 min, Ambient conditions
[…]
With Cn1nc(-c2ccc(Cl)cc2)nc2c(=O)n(C)c(=O)nc1-2 the Potency was “inactive”.
In the case of CNc1cccc2c1C(=O)c1ccccc1C2=O, the Potency is reported as “inactive”.
For O=C1c2ccccc2C(=O)c2c1cccc2N1CCCC1, the Potency was “inactive”.
In the case of Cn1nc(-c2ccccn2)nc2c(=O)n(C)c(=O)nc1-2, the Potency is reported as “inactive”.
For Fc1ccc(Nc2ncnc3sc4c(c23)CCC4)cc1F, the Potency was 44.7 nM (active).
With CS(=O)(=O)CCNCc1nc(-c2ccc3ncnc(Nc4ccc(OCc5cccc(F)c5)c(Cl)c4)c3c2)cs1 the Potency was 50.1 nM (active).
In the case of N#C/C(=C(/N)Sc1ccc(N)cc1)c1ccccc1C(F)(F)F, the Potency is reported as “inactive”.
For O=C1c2ccccc2C(=O)c2c(NCCCN(CCO)CCO)cccc21, the Potency was “inactive”.
For O=C(Nc1nc(-c2ccccc2)cs1)c1ccc(N2CCOCC2)c([N+](=O)[O-])c1, the Potency was “inactive”.
In the case of Cc1ccc(NNc2c(C)nc3ccccc3nc2=O)cc1, the Potency is reported as 3160 nM (active).
With COc1ccc(C(=O)c2ccc(Cl)c([N+](=O)[O-])c2)cc1 the Potency was “inactive”.
For CCn1c(=O)c2[nH]c(-c3ccccc3)nc2n(CC)c1=O, the Potency was “inactive”.
With Cc1ccc2nc(=O)c(NNc3ccccc3)cnc2c1 the Potency was 631 nM (active).
With CN(C)c1cccc2c1C(=O)c1ccccc1C2=O the Potency was “inactive”.
For Cn1c(=O)[nH]c2nnc(-c3ccc(Cl)c(Cl)c3)nc2c1=O, the Potency was “inactive”.
In the case of Cc1nc2ccccc2nc(=O)c1NNc1ccccc1, the Potency is reported as 631 nM (active).
With CCN(CC)CCC(=O)Nc1cccc2c1C(=O)c1ccccc1C2=O the Potency was “inactive”.
